Results from PubChem BioAssay (Tox21).
Values joined by “and” are separate entries in the source; they are usually repeats but may differ in a detail not shown here. Identical values can stand only once. Inconclusive results are not listed. Entries that show only a call come without a potency. Active and inactive are the calls of the source. Calls follow the shape of the dose curve; as a rule, active = well fitted cell-killing curve with a large enough effect in the repeat runs; inconclusive = weak or mixed curves, or effect the other way; inactive = flat fitted curve, though single readings scatter.

assay: qHTS RealTime-Glo MT Cell Viability Assay in HEK293 cells - 16 hour (AID 1224872); conditions: RealTime-Glo luminescence; series mostly up to 76.8 µM; also: nearly all actives have a fitted effect of over 50% in size
Description: National Center for Advancing Translational Sciences [NCATS]
NIH Chemical Genomics Center [NCGC]
U.S. Environmental Protection Agency [EPA]
National Institutes of Environmental Health Sciences [NIEHS]
National Toxicology Program [NTP]
U.S. Food and Drug Administration [FDA]
Measure of cell viability is critical in the cell-base assay. Analysis of cell viability is necessary for the characterization of cell responses to cytotoxic drugs and environmental stress. A RealTime-Glo MT Cell Viability Assay to monitor cell viability in real time of continues cell culture during 40 hours of compound treatment was used to screen Tox21 10K library compounds in Hek293 cells. The RealTime-Glo MT Cell Viability Assay is a nonlytic, homogeneous, bioluminescent method to measure cell viability in real time using a simple, plate-based method. The assay involves adding NanoLuc luciferase and a cell-permeant prosubstrate to cells in culture. Viable cells reduce the proprietary prosubstrate to generate a substrate for NanoLuc luciferase. This substrate diffuses from cells into the surrounding culture medium, where it is rapidly used by the NanoLuc Enzyme to produce a luminescent signal. The signal correlates with the number of viable cells, making the assay well suited for cytotoxicity studies.
Tox21 Assay Protocol Summary:
The mixture of Hek293 cell suspension and reagents were dispensed at 600cells/6 ul/well in 1536-well tissue culture treated black solid bottom plates using a Multidrop dispenser. After the assay plates were incubated at a 37 C/5% CO2 incubator for 5 hours, 23 nL of compounds dissolved in DMSO, positive and negative controls was transferred to the assay plate by a pintool work station. The plates were incubated at 37 C for 40 hours. The luminescence intensity were measured at 0h, 8h, 16h, 24h, 32h and 40h time points using ViewLux plate reader during compound treatment.
Potency is read from the fitted curve at half-maximal effect.

Structure (SMILES)	Potency
Nc1nc(N)nc(Cl)n1	inactive
Nc1nc(N)c(N)c(N)n1	inactive
[Cl-].[Cl-].[Sn+2]	inactive
O=[N+]([O-])c1ccc(Cl)c(Cl)c1Cl	inactive
CN(C)c1ccc(N)cc1	42.6 µM (active)
CCN(CC)Cc1nccn1-c1ccc([N+](=O)[O-])cc1C(=O)c1ccccc1Cl	inactive
[C-]1=CC=CC1.[Cl][Zr+2][Cl].c1cc[cH-]c1	inactive
CCC[CH2][Sn]([CH2]CCC)([CH2]CCC)[CH2]CCC	9.77 µM (active)
O=P(Cl)(Cl)Cl	inactive
O=C1C2(Cl)C3(Cl)C4(Cl)C(Cl)(Cl)C5(Cl)C3(Cl)C1(Cl)C5(Cl)C24Cl (stereo not given)	21.5 µM (active) and 41.8 µM (active)
Cc1cc2c3c(c1)C(c1ccccc1)=N[C@@H](NC(=O)c1ccncc1)C(=O)N3CC2	inactive
CC[C@]1(O)CC[C@H]2[C@@H]3CCC4=CCCC[C@@H]4[C@H]3CC[C@@]21C	inactive
[O-][Cl+3]([O-])([O-])O	inactive
CCC(C)c1cccc(C(C)CC)c1O (stereo not given)	inactive
O=c1[nH]c2cc(Cl)ccc2n1C1CCNCC1	inactive
FC(F)C(F)(F)OCC(Cn1cncn1)c1ccc(Cl)cc1Cl (stereo not given)	24.4 µM (active)
COC(=O)C(C)N(C(=O)c1ccco1)c1c(C)cccc1C (stereo not given)	inactive
O=[N+]([O-])c1cc(C(F)(F)F)c(Cl)c([N+](=O)[O-])c1Nc1ncc(C(F)(F)F)cc1Cl	2.75 µM (active)
ClC1=C(Cl)[C@]2(Cl)[C@H]3[C@H]([C@@H]4C=C[C@H]3C4)[C@@]1(Cl)C2(Cl)Cl	43.6 µM (active) and 38.9 µM (active)
Oc1ccc(Cl)c(Cl)c1	inactive

Structure (SMILES)	Potency
[O]=[Cr](=[O])([OH])[O][Cr](=[O])(=[O])[OH]	7.83 µM (active) and 21.8 µM (active)
O=S1OCC2C(CO1)C1(Cl)C(Cl)=C(Cl)C2(Cl)C1(Cl)Cl (stereo not given)	19.5 µM (active) and 38.9 µM (active)
CN1C2CCC(C)(C)C1CC(OC(=O)C(O)(c1cccs1)c1cccs1)C2 (stereo not given)	inactive
CNC(C)(C)Cc1ccccc1	inactive
CC(Cc1ccccc1)N(C)Cc1ccco1 (stereo not given)	inactive
ClC(Cl)C(Cl)(Cl)Cl	inactive
COP(=S)(OC)Oc1nc(Cl)c(Cl)cc1Cl	inactive
Cc1c([N+](=O)[O-])c(C)c([N+](=O)[O-])c(C(C)(C)C)c1[N+](=O)[O-]	inactive
CC(C)C(Br)C(=O)NC(N)=O (stereo not given)	inactive
CCOP(=O)(OCC)Oc1nc(Cl)c(Cl)cc1Cl	inactive
O=C(NC(=O)c1c(F)cccc1F)Nc1ccc(Oc2ccc(C(F)(F)F)cc2Cl)cc1F	24.5 µM (active)
CN(C)C(=S)SSC(=S)N(C)C	384 nM (active) and 692 nM (active)
CC(O)C(=O)[O][Hg][c]1ccccc1 (stereo not given)	1.1 µM (active)
CCOC(=O)Cc1ccccc1	inactive
O=[N+]([O-])c1ccccc1-c1ccccc1	inactive
COP(=O)(OC)O/C(=C\Cl)c1cc(Cl)c(Cl)cc1Cl	inactive
CCC(C)Br (stereo not given)	inactive
COc1ccc2c(c1OC)C(=O)O[C@@H]2[C@H]1c2cc3c(cc2CCN1C)OCO3	inactive
CC(Cc1ccc(O)cc1)NCC(O)c1cc(O)cc(O)c1 (stereo not given)	inactive
CCCN	inactive
